For assay [1], the target named is Retinoic acid receptor RXR-alpha (Homo sapiens) (UniProt P19793). The assay can be described thus: qHTS assay to identify small molecule agonists of the RXR signaling pathway (AID 1159527; calls by dose curve; also: nearly all actives have a fitted effect of over 35% in size; also: potency is read from the fitted curve at half-maximal effect). The method, boiled down: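 Beta-lactamase reporter assay, agonist format. Engineered HEK 293T line, charcoal-stripped FBS at 2%, overnight (16 hr) exposure, fluorescence at 460 and 530 nm after 405 nm excitation.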
(In general: In qHTS, concentration-response curves come from the screen itself.)

The nature of assay [2]: qHTS assay to identify small molecule agonists of the RXR signaling pathway - cell viability counter screen (AID 1159529).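 Also: HEK 293T cells carrying an RXR-alpha UAS beta-lactamase reporter; series mostly up to about 77 µM; nearly all actives have a fitted effect of over 50% in size.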 The method, boiled down: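 Same-well viability check after the LiveBLAzer FRET read: CellTiter-Glo added, luminescence measured after 30 min at room temperature. Reporter HEK 293T cells had been treated with compounds for 16 hr following a 5 hr preincubation.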

Assay [3] in a line: qHTS assay to identify small molecule antagonists of the retinoid acid receptor (RAR) signaling pathway - cell viability counter screen (AID 1159551). Also: nearly all actives have a fitted effect of over 35% in size. In short, it runs like this:
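C3RL4 cells were seeded overnight at 37 C, then treated with compounds plus 1 uM (final) retinol for 6 h at 37 C. Viability was read as ATP by CellTiter-Glo luminescence after 30 min at room temperature.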

Assay [4] is described as follows: qHTS assay to identify small molecule antagonists of the retinoic acid receptor (RAR) signaling pathway (AID 1159552; also: nearly all actives have a fitted effect of over 50% in size). The method, boiled down:
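Readout: luciferase luminescence, 30 min post-reagent at RT. Setup: C3RL4 RARE reporter cells, compounds plus retinol 1 uM final, 6 hr incubation at 37 C and 5% CO2.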

Assay [5] in a line: qHTS assay to identify small molecule antagonists of the estrogen related receptor (ERR) signaling pathway from Tox21 library - cell viability counter screen (AID 1224834). Also: nearly all actives have a fitted effect of over 30% in size. The method, boiled down: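 ERR reporter cells were plated 6 h before compound addition, then exposed to test compounds in DMSO for 17.5 h at 37 C. Viability was read as CellTiter-Fluor fluorescence after a 30-minute incubation at 37 C.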

The nature of assay [6]: qHTS assay to identify small molecule agonists of the constitutive androstane receptor (CAR) signaling pathway - cell viability counter screen (AID 1224836). Also: series mostly up to about 92 µM; nearly all actives have a fitted effect of over 45% in size. The method, boiled down:
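Compound titrations (15 concentrations) went onto HepG2-CYP2B6-hCAR cells 4 h after seeding, alongside PK11195 at a final 0.75 uM; a 23 h, 37 C/5% CO2 incubation preceded CellTiter-Fluor viability measurement.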

Assay [7] can be described thus: qHTS assay to identify small molecule antagonists of the constitutive androstane receptor (CAR) signaling pathway - cell viability counter screen (AID 1224837). Also: series mostly up to about 92 µM; nearly all actives have a fitted effect of over 45% in size. In short, it runs like this: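 HepG2 cells stably expressing hCAR and a CYP2B6-2.2kb reporter were plated and pre-incubated 4 hr at 37 C/5% CO2, then given compounds at 15 concentrations plus 50 nM CITCO (final). After 23 hr, viability was read by CellTiter-Fluor fluorescence.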

The target of assay [8] is Nuclear receptor subfamily 1 group I member 3 (Homo sapiens) (UniProt Q14994). Put plainly: qHTS assay to identify small molecule antagonists of the constitutive androstane receptor (CAR) signaling pathway (AID 1224838). Also: nearly all actives have a fitted effect of over 40% in size. The method, boiled down: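 HepG2 cells stably co-transfected with hCAR and a CYP2B6-2.2kb luciferase reporter were seeded 4 h before compound addition at 15 concentrations. Cells were stimulated with 50 nM CITCO (final) for 24 h at 37 C; luciferase luminescence was then read.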

Assay [9] is described as follows: qHTS assay to identify small molecule antagonists of the estrogen related receptor signaling pathway with the pleiotropic PPARgamma coactivator (PGC) from Tox21 10K library - cell viability counter screen (AID 1224840; active = well fitted cell-killing curve with a large enough effect in the repeat runs, not every such curve was filed as active; also: nearly all actives have a fitted effect of over 40% in size). The method, boiled down:
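PGC/ERR cells were seeded at 2,000 cells/well and left 6 hours at 37 C/5% CO2 before pin-tool addition of compounds in DMSO. After 17.5 hours at 37 C, CellTiter-Fluor was added and fluorescence read 30 minutes later.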

For assay [10], the target named is Luciferin 4-monooxygenase (Photinus pyralis) (UniProt P08659). The assay can be described thus: qHTS assay to identify small molecule inhibitors of firefly luciferase (AID 1224835). Also: nearly all actives have a fitted effect of over 25% in size. Also: potency is read from the fitted curve at half-maximal effect. As to activity change, negative = inhibition: series mostly up to about 120 µM. The method, boiled down:
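Quantitative HTS format; KM concentrations of both substrates. Purified P. pyralis FLuc activity quantified from luminescence images.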

A short description of assay [11]: qHTS assay to identify small molecule agonists of the retinoic acid receptor (RAR) signaling pathway (AID 1159553). The method, boiled down:
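C3RL4 cells carrying a RARE luciferase reporter were plated overnight at 37 C, then exposed to compounds in DMSO for 6 hr at 37 C and 5% CO2. Luminescence was read 30 min after luciferase reagent addition at room temperature.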

A short description of assay [12]: qHTS assay to identify small molecule antagonists of the estrogen related receptor signaling pathway with the pleiotropic PPARgamma coactivator (PGC) from Tox21 10K library (AID 1224841; call rule not given here; also: series mostly up to about 92 µM; actives are mostly falling curves and most rising ones were filed inactive; nearly all actives have a fitted effect of over 50% in size). The method, boiled down: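 PGC/ERR reporter cells were seeded at 2,000 cells/well and held 6 hours at 37 C/5% CO2 before pin-tool addition of compounds in DMSO. After 18 hours at 37 C, One-Glo was added and luminescence read after 30 minutes at room temperature.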

A short description of assay [13]: qHTS assay to identify small molecule agonists of the estrogen related receptor signaling pathway with the pleiotropic PPARgamma coactivator (PGC) from Tox21 10K library (AID 1224842). Also: nearly all actives have a fitted effect of over 15% in size. The method, boiled down:
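PGC/ERR reporter cells (NTP line) were seeded 2,000 per well, rested 6 h at 37 C/5% CO2, then pin-dosed with compounds in DMSO for 18 h at 37 C; luciferase read by One-Glo luminescence after 30 min at room temperature.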

Assay [14] deals with Nuclear receptor subfamily 1 group I member 3 (Homo sapiens) (UniProt Q14994). The assay can be described thus: qHTS assay to identify small molecule agonists of the constitutive androstane receptor (CAR) signaling pathway (AID 1224839). Also: nearly all actives have a fitted effect of over 15% in size. Also: potency is read from the fitted curve at half-maximal effect. As to activation: series mostly up to about 92 µM. The method, boiled down:
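In this screen, CAR-driven CYP2B6 promoter activity is measured by luminescence in HepG2-CYP2B6-hCAR cells after 24 h with test compounds and 0.75 uM PK11195 (final concentration).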

Assay [15] is described as follows: qHTS assay to identify small molecule antagonists of the estrogen related receptor (ERR) signaling pathway - cell viability counter screen (AID 1224818).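 Also: series mostly up to about 46 µM; viability measured after 17.5 h of compound exposure.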 The method, boiled down:
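ERR reporter cells plated 6 h at 37 C/5% CO2, then compounds in DMSO pin-transferred and incubated 17.5 h at 37 C. Viability read as CellTiter-Fluor fluorescence after 30 min at 37 C.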

The nature of assay [16]: qHTS assay to identify small molecule antagonists of the estrogen related receptor (ERR) signaling pathway (AID 1224819;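 also: luminescence from an ERR-driven luciferase reporter measured with One-Glo reagent; series mostly up to about 46 µM; nearly all actives have a fitted effect of over 50% in size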). The method, boiled down:
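ERR reporter cells were plated at 2,000 cells/well and left 6 h at 37 C/5% CO2 before pin-tool transfer of compounds in DMSO. After 18 h at 37 C, One-Glo was added and luminescence was read 30 min later at room temperature.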

Assay [17] is described as follows: qHTS assay to identify small molecule agonists of the estrogen related receptor (ERR) signaling pathway (AID 1224820). In short, it runs like this:
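Quantitative HTS of the LOPAC library used NTP ERR reporter cells treated 18 h at 37 C. Signal is luminescence after One-Glo addition and a 30 min room-temperature incubation.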

For assay [18], the system named is estrogen-related receptor alpha (ERRalpha) with PGC-1alpha coactivator, human. The assay can be described thus: qHTS assay to identify small molecule antagonists of the estrogen related receptor signaling pathway with the pleiotropic PPARgamma coactivator (PGC) (AID 1224821; calls by dose curve). In short, it runs like this:
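Quantitative HTS for antagonism: PGC/ERR cells received compounds after 6 h attachment and were incubated 18 h at 37 C, with luminescence (One-Glo) as the endpoint.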

Assay [19] is described as follows: qHTS assay to identify small molecule antagonists of the estrogen related receptor signaling pathway with the pleiotropic PPARgamma coactivator (PGC) cell viability counter screen (AID 1224822; also: series mostly up to about 46 µM). The method, boiled down:
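PGC/ERR cells were seeded at 2,000 cells/well, rested 6 h at 37 C/5% CO2, then given compounds in DMSO by pin tool and incubated 17.5 h at 37 C. Viability came from CellTiter-Fluor fluorescence after 30 min.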

Assay [20] can be described thus: qHTS assay to identify small molecule agonists of the estrogen related receptor signaling pathway with the pleiotropic PPARgamma coactivator (PGC) (AID 1224823). In short, it runs like this:
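Cell-based luciferase assay in the NTP-supplied PGC/ERR line, 2,000 cells/well; 18 h compound exposure at 37 C, luminescence after One-Glo.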

Inconclusive results are not listed. Unmarked numbers belong to inactive results. Calls of active or inactive are those of the source. Unless noted, calls follow the shape of the dose curve; as a rule, active = well fitted curve in the direction sought with a large enough effect in the repeat runs; inconclusive = weak or mixed curves; inactive = no such curve, though single readings can be large; an effect the other way counts as inactive or inconclusive.
% is scaled to controls: 0 for no effect and ±100 for the full control effect.

Chain of Luciferin 4-monooxygenase (Photinus pyralis) (P08659 whole entry, looked up): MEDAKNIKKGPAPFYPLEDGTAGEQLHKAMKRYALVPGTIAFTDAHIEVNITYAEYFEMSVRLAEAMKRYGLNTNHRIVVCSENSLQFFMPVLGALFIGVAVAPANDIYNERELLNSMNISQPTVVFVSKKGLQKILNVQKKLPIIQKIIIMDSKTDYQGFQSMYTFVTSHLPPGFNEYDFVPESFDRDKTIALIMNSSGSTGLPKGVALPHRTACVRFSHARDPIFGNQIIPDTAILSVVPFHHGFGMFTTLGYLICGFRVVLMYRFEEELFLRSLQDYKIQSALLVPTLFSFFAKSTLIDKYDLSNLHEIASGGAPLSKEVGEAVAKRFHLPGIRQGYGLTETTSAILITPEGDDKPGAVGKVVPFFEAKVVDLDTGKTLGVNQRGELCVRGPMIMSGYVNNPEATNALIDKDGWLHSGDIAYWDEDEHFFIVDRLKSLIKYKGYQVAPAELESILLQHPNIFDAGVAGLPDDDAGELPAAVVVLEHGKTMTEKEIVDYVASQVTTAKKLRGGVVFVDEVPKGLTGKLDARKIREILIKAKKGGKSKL
Chain of Retinoic acid receptor RXR-alpha (Homo sapiens) (P19793 whole entry, looked up): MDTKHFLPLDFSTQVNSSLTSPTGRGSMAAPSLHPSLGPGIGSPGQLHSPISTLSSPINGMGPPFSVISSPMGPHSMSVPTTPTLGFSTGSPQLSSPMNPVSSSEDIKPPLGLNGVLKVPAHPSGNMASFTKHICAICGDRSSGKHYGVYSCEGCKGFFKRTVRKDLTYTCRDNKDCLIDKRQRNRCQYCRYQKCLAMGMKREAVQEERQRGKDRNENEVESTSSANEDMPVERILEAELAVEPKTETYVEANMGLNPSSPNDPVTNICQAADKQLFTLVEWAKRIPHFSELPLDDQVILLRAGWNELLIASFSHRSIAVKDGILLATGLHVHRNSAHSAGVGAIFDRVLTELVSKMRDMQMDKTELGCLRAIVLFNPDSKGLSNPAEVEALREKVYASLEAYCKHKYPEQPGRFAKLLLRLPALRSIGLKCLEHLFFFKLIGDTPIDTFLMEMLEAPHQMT
Chain of Nuclear receptor subfamily 1 group I member 3 (Homo sapiens) (Q14994 whole entry, looked up): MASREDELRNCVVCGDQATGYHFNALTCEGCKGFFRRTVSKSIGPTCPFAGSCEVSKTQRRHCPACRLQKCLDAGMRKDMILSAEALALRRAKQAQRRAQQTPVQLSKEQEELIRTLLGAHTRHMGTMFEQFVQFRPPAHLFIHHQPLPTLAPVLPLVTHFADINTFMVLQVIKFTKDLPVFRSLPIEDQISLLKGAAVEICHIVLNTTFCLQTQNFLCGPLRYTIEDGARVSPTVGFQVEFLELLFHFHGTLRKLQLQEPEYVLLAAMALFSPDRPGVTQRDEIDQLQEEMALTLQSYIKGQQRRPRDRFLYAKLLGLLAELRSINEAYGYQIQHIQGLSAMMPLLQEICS

`CCOC(=O)c1ccc(OC(=O)CCCCCN=C(N)N)cc1`: the Potency result in assay [1], in assay [5], in [6] and in [7] was “inactive” throughout. The compound was classed as inactive in assay [2], in assay [3], in assay [4], in [8] and in assay [9].

Regarding `Oc1ccccc1-c1nnco1`, the Potency result in [1], in assay [5], in [10] and in assay [7] was “inactive” in each case. Also, the compound was classed as inactive in assay [2], in assay [3], in assay [4] and in assay [9].

For the compound `Cc1ccccc1N=O`, the Potency entry in assay [1], in assay [11], in [5], in assay [10], in assay [6] and in assay [7] was “inactive” throughout. In [12], the Potency entry was “inactive”. The call in assay [2], in [3], in assay [9] and in assay [13] was inactive.

For the compound `O=C(O)CCSSCCC(=O)O`, the Potency entry in [1], in assay [5], in [6], in [7] and in assay [14] was “inactive” each time. Moreover, the compound was called inactive in assay [2], in assay [3], in assay [4], in [8] and in assay [9].

For the compound `Cc1cc2cc3c(C)cc(=O)oc3c(C)c2o1`, the Potency result in assay [1], in assay [5], in assay [7] and in assay [12] was “inactive” in each case. In addition, the result in assay [2], in assay [3], in assay [4], in assay [8], in assay [9] and in [13] was inactive. Besides, in assay [14], the Potency is 11.9 µM (active).

On to `COCCc1ccc(OCC2CO2)cc1` (stereo unspecified), for which the Potency entry in assay [1], in assay [5], in [10], in assay [7] and in [14] was “inactive” throughout. The outcome in assay [2], in [3], in [4], in [8] and in assay [9] was inactive.

Turning to `CCOC(=O)/C=C/c1ccccc1`, the Potency entry in assay [1], in assay [5], in [7] and in assay [14] was “inactive” each time. Moreover, the compound was classed as inactive in assay [2], in assay [3], in assay [4], in assay [8] and in assay [9]. For the same compound, the Potency in [10] is 35.6 µM (active).

For `CC(=O)/C=C/C1C(C)=CCC(C)C1(C)C` (stereo unspecified), the Potency result in assay [1], in assay [5], in assay [10], in [7], in assay [14] and in assay [12] was “inactive” throughout. For the same compound, the result in assay [2], in assay [3], in [4], in assay [8], in [9] and in assay [13] was inactive.

Take `O=S(O)(O)=S`: the activation is 4.57% [at 6.98 µM] in assay [1], -0.738% [at 8.36 µM] in assay [11] and -0.09% [at 8.39 µM] in [13]. Further, the activity change, negative = cytotoxicity is 0.418% [at 6.97 µM] in assay [2], 0.445% [at 8.39 µM] in assay [3] and 0.559% [at 8.39 µM] in assay [7]. For the same compound, the viability change, negative = cytotoxic in assay [5] was 0.32% [at 8.39 µM]; in assay [9], 0.0211% [at 8.39 µM]. Moreover, in assay [10], the activity change, negative = inhibition was 1.12% [at 10.5 µM]. Also, the activity, negative = inhibition in [8] is -2.22% [at 8.39 µM].

With `OCCCCC(O)CO` (stereo unspecified), the Potency in assay [1] was 11.6 µM (active). In addition, the call in assay [2], in assay [3], in [9] and in assay [13] was inactive. The Potency entry in assay [11], in [5], in assay [7] and in [12] was “inactive” in each case.

In the case of `CCN(CC)CC(=O)Nc1c(C)cccc1C`, the Potency result in assay [1], in assay [11], in assay [5], in assay [6], in assay [7] and in assay [12] was “inactive” in each case. Moreover, the result in assay [2], in assay [3], in assay [15], in [16], in assay [17] and in assay [18] was inactive. The compound was classed as inactive in assay [19], in assay [20], in [9] and in assay [13].

The record behind these values is PubChem BioAssay (Tox21).
